CCHF vOTU inh-1 – CCHFV vOTU protease inhibition; Pep-AMC fluorescence; inhibition, % at 11.5 µM; hit rate 0.55% among 370,000; AID 651958; further: 0% = vehicle wells with enzyme and 100% = no enzyme wells
Vc quorum ag – inducers of Vibrio cholerae quorum light production without autoinducers | V. cholerae BH1578 lux reporter, luminescence, 6 h | activation, % at 18.7 µM | AID 588436 | hit rate 0.16% among 350,000; in the data active means activation mostly above about 9.7%, no sharp cut-off
Mtb FBA inh – inhibits M. tuberculosis FBA enzyme | AID 588726 | purified M. tuberculosis FBA, fluorescence read-out | hit rate 2.3% among 360,000 | inhibition, % at 1 µM; in the data active means inhibition above about 27%;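 further: 0% = vehicle and 100% = reference inhibitor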
Target sequence (P9WQA3 whole entry, looked up): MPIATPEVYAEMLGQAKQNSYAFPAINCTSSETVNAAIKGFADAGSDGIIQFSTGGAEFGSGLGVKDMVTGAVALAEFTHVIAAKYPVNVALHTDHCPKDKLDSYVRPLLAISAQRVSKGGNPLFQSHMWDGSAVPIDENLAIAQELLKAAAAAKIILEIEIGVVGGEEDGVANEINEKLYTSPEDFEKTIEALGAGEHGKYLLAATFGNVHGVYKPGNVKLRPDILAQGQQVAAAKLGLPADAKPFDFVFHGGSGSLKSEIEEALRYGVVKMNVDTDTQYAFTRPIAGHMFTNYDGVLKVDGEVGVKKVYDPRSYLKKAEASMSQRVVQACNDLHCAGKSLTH
GDH-TPI inh – inhibits GDH-TPI coupling enzymes, artifact for Mtb FBA screen. hit rate 1.2% among 360,000. GDH-TPI coupled enzyme counterscreen, NADH absorbance. inhibition, % at 4.8 µM. AID 588335;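 further: 0% = DMSO wells and 100% = wells lacking the enzyme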
CCHF vOTU inh-2 – CCHFV vOTU protease inhibition, confirmation. inhibition, % at 11.5 µM. shares compounds with CCHF vOTU inh-1. AID 686976. hit rate 17% among 1,900. Recombinant CCHFV vOTU, Pep-AMC fluorescence
* hit, by the source's call; i = inactive; x = no result shown; ! = not confirmed by another sample. Hits are enriched below; roughly 3.9% of the tested compounds scored in any of these assays. Unless noted, no stated cut-off is given here; in the data, active means inhibition above about 30%; inactive means the rest.

SMILES | CCHF vOTU inh-1 | Vc quorum ag | Mtb FBA inh | GDH-TPI inh | CCHF vOTU inh-2
COc1cccc(Cn2c(N)c(C#N)c3nc4ccccc4nc32)c1OC | -19 | 0 | 7 | 7 | x
COc1ccccc1CC(=O)Nc1ccc(S(=O)(=O)N2CCN(C)CC2)cc1 | 40* | i | -2 | -3 | -15
CCC(C)(C)n1nnnc1C(c1ccccc1)N1CCN(C2CCCC2)CC1 (stereo not given) | -1 | -6 | -5 | 0 | x
Cc1c(C=O)c(Cl)n(C)c(=O)c1C#N | 68* | 4 | 5 | 30 | 110*
CC(C)(C)CC(C)(C)NC(=O)CSCC(=O)Nc1ccc2ccccc2c1 | 30* | 0 | -1 | 4 | 12
CC(=O)c1cccc(N(C(=O)c2ccccn2)C(C(=O)NC2CCCCC2)c2ccccc2)c1 (stereo not given) | 14 | i | 1 | -8 | x
CCOc1ccc(NS(=O)(=O)c2ccc(Cl)c(N=Nc3c(O)[nH]c(=S)[nH]c3=O)c2)cc1Br | 33* | 0 | -7 | 19 | 3
NC(=O)c1ccc(NC(=O)COC(=O)CNC(=O)c2sc3ccccc3c2Cl)cc1 | -10 | i | 2 | 0 | x
COc1ccc(C(=O)CC(=O)C(=O)NCCc2cccc(C)c2)cc1 | 31* | 0 | -1 | 27 | -5
CN(C(=O)COC(=O)COc1ccc(N(C)S(=O)(=O)c2ccc(Cl)cc2)cc1)c1ccccc1 | 29 | i | 0 | -6 | x
COC(=O)C1=C(C(=O)OC)SC2(S1)C(C(=O)OC)=C(C(=O)OC)Sc1c2ssc1=O | 32* | i | 4 | 17 | 9
Cc1ccc(NC(=O)Cn2ccsc2=N)c([N+](=O)[O-])c1 | 2 | 0 | -2 | 4 | x
O=C(NC(=S)Nc1ccccc1N1CCCC1)c1ccc(F)cc1 | 32* | 3 | 2 | 11 | 33*
Cc1ccccc1S(=O)(=O)N1[C@@H](c2ccc(Cl)cc2)C(C(=O)O)=CC[C@H]1c1ccc(Cl)cc1 | 32* | -2 | 3 | 8 | 7
CCOC(=O)C(Cc1ccc(Cl)cc1Cl)c1ccno1 (stereo not given) | 16 | -2 | 0 | -5 | x
COC(=O)C1=C(C)N(Cc2ccccc2)C(=NCc2cccc(C(F)(F)F)c2)N[C@H]1c1cccc(F)c1 | 31* | i | 5 | 10 | 10
C=C(C)C(=O)Nc1cccc(C2=NOC3(C2)C[C@@H](C(N)=O)N(C(=O)C(=C)C)C3)c1 (stereo not given in full) | 17 | 0 | 0 | 3 | x
O=S(=O)(c1ccccc1)n1ccc(-c2cnc(-c3ccccc3)s2)n1 | -11 | i | 2 | 5 | x
CN(C)c1ccc(/C=C/C(=O)c2ccc(O)cc2)cc1 | 35* | x | -19 | 16 | -5
Cc1cc(C)cc(NC(=O)CN(C)CC(=O)N(CC(C)C)c2c(N)n(CC(C)C)c(=O)[nH]c2=O)c1 | 35* | -1 | 1 | 2 | -27
O=C1c2ccccc2C(=O)N1CCCCCCc1ccccc1 | -6 | 1 | 2 | 8 | x
O=c1cc(C=NNc2ccc([N+](=O)[O-])cc2)[nH]c(=O)[nH]1 | 3 | i | -12 | 12 | x
COc1ccc(N(C)S(=O)(=O)c2ccc3c(c2)NC(=O)CO3)c(OC)c1 | 12 | i | 5 | 15 | x
COc1ccc(S(N)(=O)=O)cc1C(=O)OCC(=O)N1CCCC(C)C1 (stereo not given) | 30* | i | 0 | 2 | -17
Cc1cccc(C(O)c2ncc(-c3cccc(C(F)(F)F)c3)[nH]2)c1C (stereo not given) | 44* | -1 | 2 | -6 | -10
SMILES | CCHF vOTU inh-1 | Vc quorum ag | Mtb FBA inh | GDH-TPI inh | CCHF vOTU inh-2
CCN(C(=O)CSc1nnc(SC(C)C)s1)C1CCS(=O)(=O)C1 (stereo not given) | 37* | i | -2 | 5 | -11
Cc1cccn2c(=O)c3cc(C#N)c(=N)n(Cc4cccnc4)c3nc12 | 4 | 5 | 4 | 10 | x
COc1ccc(Cc2nccc3cc(OC)c(OC)cc23)cc1OC | 92* | 15 | 4 | 6 | 40*
O=[N+]([O-])c1cc(-c2ccccc2)cc([N+](=O)[O-])c1O | 6 | i | -11 | 8 | x
O=C(CNC(=O)c1ccco1)OCC(=O)c1cccc2ccccc12 | -5 | -1 | -1 | -2 | x
O=C(CNC(=O)Cc1ccccc1)NCC(=O)OCC(=O)c1cccc2ccccc12 | 31* | x | -1 | -2 | -16
NC1=NC(=O)/C(=C/c2cc(Br)c(O)c(Br)c2)S1 | -3 | 0 | -10 | 5 | x
O=C(Nc1ccc(N2CCCCC2)cc1)c1ccc2ccccc2n1 | 6 | -1 | 1 | 7 | x
Clc1ccccc1N=Nc1ccccn1 | 84* | -1 | -57 | -10 | 10
Cc1ccc(C(=O)N2CCCC(Nc3ccc(F)cc3)C2)cc1C (stereo not given) | 30* | i | 0 | 5 | 4
COc1ccc(C(CNC(=O)Cn2c(=O)oc3ccccc32)N(C)C)cc1 (stereo not given) | -3 | -1 | -2 | 2 | x
COc1ccc(NC(=O)c2cccn(CC=C(C)C)c2=O)cc1 | -3 | 0 | -1 | 7 | x
CCCCNC(=O)c1ccc2nc(-c3ccco3)c(-c3ccco3)nc2c1 | 48* | 0 | 0 | -2 | 8
